{"source": "PubChem BioAssay (EPA / NIEHS)", "key": {"[1]": {"target": "Muscarinic acetylcholine receptor M5 (Homo sapiens) (UniProt P08912)", "sequence (P08912 whole entry, looked up)": "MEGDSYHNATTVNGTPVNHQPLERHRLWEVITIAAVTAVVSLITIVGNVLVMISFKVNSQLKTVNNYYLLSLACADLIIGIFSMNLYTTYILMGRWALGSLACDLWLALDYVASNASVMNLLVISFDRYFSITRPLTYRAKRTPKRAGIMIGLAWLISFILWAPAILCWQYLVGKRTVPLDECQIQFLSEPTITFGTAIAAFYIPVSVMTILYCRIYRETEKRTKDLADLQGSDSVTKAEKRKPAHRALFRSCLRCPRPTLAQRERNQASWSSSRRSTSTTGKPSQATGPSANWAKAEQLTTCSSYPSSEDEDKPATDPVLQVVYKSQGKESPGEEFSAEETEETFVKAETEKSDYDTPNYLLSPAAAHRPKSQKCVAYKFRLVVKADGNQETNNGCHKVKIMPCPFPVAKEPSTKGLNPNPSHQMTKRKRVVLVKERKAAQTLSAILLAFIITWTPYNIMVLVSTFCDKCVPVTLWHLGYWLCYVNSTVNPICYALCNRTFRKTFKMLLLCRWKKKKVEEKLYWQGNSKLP", "assay": "NVS_GPCR_hM5: NovaScreen (NVS) G Protein-Coupled Receptor Assay for human Muscarinic, M5 Receptor (AID 2283275)", "outline": "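Radioligand displacement on CHO-derived membrane preparations, 1 h, filter-based scintillation counting. Single-concentration duplicate screen at 25 uM; hits (e.g. 30% inhibition) retested in singleton concentration-response up to 50 uM. Loss of binding fitted versus DMSO.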"}, "[2]": {"target": "human Neurokinin, NK2 Receptor, TACR2 (gene 6865) (UniProt P21452)", "sequence (P21452 whole entry, looked up)": "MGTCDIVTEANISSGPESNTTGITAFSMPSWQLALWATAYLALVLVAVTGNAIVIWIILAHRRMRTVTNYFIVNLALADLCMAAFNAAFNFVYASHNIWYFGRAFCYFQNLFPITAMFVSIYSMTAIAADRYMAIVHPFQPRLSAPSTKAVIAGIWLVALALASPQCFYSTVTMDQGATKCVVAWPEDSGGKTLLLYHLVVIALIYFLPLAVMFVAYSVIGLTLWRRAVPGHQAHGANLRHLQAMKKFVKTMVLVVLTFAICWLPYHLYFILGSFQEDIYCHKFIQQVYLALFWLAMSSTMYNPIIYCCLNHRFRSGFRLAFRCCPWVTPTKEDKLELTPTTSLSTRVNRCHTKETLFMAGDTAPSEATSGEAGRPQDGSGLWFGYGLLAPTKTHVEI", "assay": "NVS_GPCR_hNK2: NovaScreen (NVS) G Protein-Coupled Receptor Assay for human Neurokinin, NK2 Receptor (AID 2283278)", "outline": "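Filter-based scintillation counting measured radioligand bound to receptor extracted from CHO cells, 4 hours after compound addition. Chemicals screened first at 25 uM in duplicate, with actives retested in concentration series relative to DMSO.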"}, "[3]": {"target": "human Opioid Receptor Delta 1 (Opiate D1), OPRD1 (gene 4985) (UniProt P41143)", "sequence (P41143 whole entry, looked up)": "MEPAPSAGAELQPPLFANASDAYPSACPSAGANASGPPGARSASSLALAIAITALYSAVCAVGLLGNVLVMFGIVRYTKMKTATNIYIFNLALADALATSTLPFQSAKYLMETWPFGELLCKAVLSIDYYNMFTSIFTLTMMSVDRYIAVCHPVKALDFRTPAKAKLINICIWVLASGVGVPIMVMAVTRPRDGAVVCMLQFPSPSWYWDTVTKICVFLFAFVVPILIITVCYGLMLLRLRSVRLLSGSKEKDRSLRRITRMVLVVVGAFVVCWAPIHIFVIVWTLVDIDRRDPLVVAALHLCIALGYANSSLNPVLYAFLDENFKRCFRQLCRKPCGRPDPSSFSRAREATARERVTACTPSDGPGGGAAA", "assay": "NVS_GPCR_hOpiate_D1: NovaScreen (NVS) G Protein-Coupled Receptor Assay for human Opioid Receptor Delta 1 (Opiate D1) (AID 2283280)", "outline": "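Radioligand displacement on membranes from CHO cells expressing the receptor, read by filter scintillation counting 1 h after dosing. Duplicate single-point screen at 25 uM, then concentration series for actives; loss of signal versus DMSO.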"}, "[4]": {"target": "human Thromboxane A2 Receptor (TXA2), TBXA2R (gene 6915) (UniProt P21731)", "sequence (P21731 whole entry, looked up)": "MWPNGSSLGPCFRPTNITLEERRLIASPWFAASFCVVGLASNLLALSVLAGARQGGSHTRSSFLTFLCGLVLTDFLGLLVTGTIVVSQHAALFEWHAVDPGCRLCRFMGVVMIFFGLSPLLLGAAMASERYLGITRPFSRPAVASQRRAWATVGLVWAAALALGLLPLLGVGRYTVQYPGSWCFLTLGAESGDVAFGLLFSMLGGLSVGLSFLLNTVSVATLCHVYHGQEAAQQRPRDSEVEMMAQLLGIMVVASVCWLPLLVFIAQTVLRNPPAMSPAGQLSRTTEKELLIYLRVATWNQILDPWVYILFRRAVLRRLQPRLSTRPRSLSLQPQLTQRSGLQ", "assay": "NVS_GPCR_hTXA2: NovaScreen (NVS) G Protein-Coupled Receptor Assay for human Thromboxane A2 Receptor (TXA2) (AID 2283282)", "outline": "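Human platelet-derived receptor preparation incubated with test chemical and radiolabelled ligand for 1 hour, cell-free. Bound label was separated by filtration and counted; displacement relative to DMSO controls gave activity, screened at 25 uM, then titrated.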"}, "[5]": {"target": "human Opioid Receptor Mu (Opiate Mu), OPRM1 (gene 4988) (UniProt P35372)", "sequence (P35372 whole entry, looked up)": "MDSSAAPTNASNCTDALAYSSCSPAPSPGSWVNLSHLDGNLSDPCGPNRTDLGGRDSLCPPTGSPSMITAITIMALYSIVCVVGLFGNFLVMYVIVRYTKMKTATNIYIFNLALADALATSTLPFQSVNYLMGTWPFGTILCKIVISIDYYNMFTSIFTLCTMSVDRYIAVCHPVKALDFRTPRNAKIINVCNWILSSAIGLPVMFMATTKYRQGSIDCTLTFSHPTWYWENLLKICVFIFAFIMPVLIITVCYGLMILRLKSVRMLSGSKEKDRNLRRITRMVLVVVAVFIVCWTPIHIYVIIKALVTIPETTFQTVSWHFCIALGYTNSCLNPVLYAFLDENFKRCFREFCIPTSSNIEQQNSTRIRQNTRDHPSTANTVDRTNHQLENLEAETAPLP", "assay": "NVS_GPCR_hOpiate_mu: NovaScreen (NVS) G Protein-Coupled Receptor Assay for human Opioid Receptor Mu (Opiate Mu) (AID 2283290);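 note: hits lower bound tracer signal versus DMSO meaning displacement of the ligand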", "outline": "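CHO-derived receptor protein, cell-free; radioligand displacement, filtration + scintillation counting, read at 2.5 h. DMSO = negative control/baseline. Primary: 25 uM single conc, duplicate; secondary: concentration series.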"}, "[6]": {"target": "guinea pig Bradykinin Receptor B2 (BK2), BDKRB2 (gene 100135486) (UniProt O70526)", "assay": "NVS_GPCR_gBK2: NovaScreen (NVS) G Protein-Coupled Receptor Assay for guinea pig Bradykinin Receptor B2 (BK2) (AID 2283292)", "outline": "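Radioligand displacement on guinea pig ileum membranes for 1 h, read by filter-based scintillation counting; loss of signal relative to DMSO. Compounds were screened in duplicate at 25 uM, and those passing the threshold were retested in concentration-response up to 50 uM.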"}, "[7]": {"target": "rat Serotonin, 5-Hydroxytryptamine Receptor 1 (5HT1), Non-Selective Binding, Htr1a (gene 24473) (UniProt P19327)", "sequence (P19327 whole entry, looked up)": "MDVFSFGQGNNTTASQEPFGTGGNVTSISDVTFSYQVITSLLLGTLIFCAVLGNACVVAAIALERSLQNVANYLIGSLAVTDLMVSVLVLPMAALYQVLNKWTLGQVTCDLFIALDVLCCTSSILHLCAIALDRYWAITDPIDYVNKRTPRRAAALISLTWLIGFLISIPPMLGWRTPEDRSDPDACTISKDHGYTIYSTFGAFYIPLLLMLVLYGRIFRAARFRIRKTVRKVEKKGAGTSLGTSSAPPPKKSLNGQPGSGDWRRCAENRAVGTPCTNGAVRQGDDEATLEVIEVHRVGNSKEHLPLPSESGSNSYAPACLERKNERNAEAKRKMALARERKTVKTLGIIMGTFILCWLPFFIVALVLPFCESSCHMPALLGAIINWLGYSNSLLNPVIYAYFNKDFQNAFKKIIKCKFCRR", "assay": "NVS_GPCR_r5HT1_NonSelective: NovaScreen (NVS) G Protein-Coupled Receptor Assay for rat Serotonin, 5-Hydroxytryptamine Receptor 1 (5HT1), Non-Selective Binding (AID 2283286)", "outline": "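Rat cortical membranes, radioligand displacement, 1 h incubation, read by filter scintillation. Primary screen in duplicate at 25 uM. Hits (e.g. ≥30% inhibition) went to concentration-response up to 50 uM, fitted as loss of binding versus DMSO.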"}, "[8]": {"target": "Muscarinic acetylcholine receptor M3 (Homo sapiens) (UniProt P20309)", "sequence (P20309 whole entry, looked up)": "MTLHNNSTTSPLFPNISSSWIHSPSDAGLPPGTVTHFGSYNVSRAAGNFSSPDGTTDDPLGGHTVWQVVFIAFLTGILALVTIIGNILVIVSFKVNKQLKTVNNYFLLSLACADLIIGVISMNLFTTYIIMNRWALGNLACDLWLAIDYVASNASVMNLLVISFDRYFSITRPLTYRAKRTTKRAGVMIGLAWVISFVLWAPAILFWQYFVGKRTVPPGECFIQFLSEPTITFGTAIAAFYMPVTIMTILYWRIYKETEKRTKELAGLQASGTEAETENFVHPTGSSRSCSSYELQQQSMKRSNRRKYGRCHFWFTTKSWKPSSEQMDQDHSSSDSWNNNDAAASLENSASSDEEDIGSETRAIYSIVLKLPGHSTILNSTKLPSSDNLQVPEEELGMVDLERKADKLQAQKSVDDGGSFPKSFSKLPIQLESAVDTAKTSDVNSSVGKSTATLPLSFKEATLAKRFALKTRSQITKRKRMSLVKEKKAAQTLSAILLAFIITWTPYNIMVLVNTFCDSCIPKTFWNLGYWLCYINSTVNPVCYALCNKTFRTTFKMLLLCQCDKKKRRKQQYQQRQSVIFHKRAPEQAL", "assay": "NVS_GPCR_hM3: NovaScreen (NVS) G Protein-Coupled Receptor Assay for human Muscarinic, M3 Receptor (AID 2283272)", "outline": "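Radioligand displacement binding on human M3 receptor in CHO-derived membranes, 1 h incubation, filter-based scintillation counting. Primary screen in duplicate at 25 uM; actives followed up in concentration series; loss of signal versus DMSO.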"}, "[9]": {"target": "Muscarinic acetylcholine receptor M2 (Homo sapiens) (UniProt P08172)", "sequence (P08172 whole entry, looked up)": "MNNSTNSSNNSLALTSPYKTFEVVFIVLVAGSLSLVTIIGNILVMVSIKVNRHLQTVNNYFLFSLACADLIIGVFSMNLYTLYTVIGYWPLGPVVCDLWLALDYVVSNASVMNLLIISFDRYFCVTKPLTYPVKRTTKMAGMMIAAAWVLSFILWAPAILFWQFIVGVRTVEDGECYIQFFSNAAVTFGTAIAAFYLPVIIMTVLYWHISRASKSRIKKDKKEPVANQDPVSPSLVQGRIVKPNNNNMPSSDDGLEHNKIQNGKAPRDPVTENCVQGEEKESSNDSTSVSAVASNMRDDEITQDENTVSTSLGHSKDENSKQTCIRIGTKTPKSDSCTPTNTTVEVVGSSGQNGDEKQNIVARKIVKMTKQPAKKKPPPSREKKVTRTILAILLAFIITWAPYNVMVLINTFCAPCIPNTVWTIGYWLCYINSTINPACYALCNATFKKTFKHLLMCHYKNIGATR", "assay": "NVS_GPCR_hM2: NovaScreen (NVS) G Protein-Coupled Receptor Assay for human Muscarinic, M2 Receptor (AID 2283273)", "outline": "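Cell-free radioligand binding using membranes from CHO cells expressing the receptor; filter-based scintillation counting after 1 hour of compound exposure. Loss of specific binding relative to DMSO baseline; primary screen at 25 uM in duplicate, actives then run in concentration series.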"}, "[10]": {"target": "human Muscarinic, M4 Receptor, CHRM4 (gene 1132) (UniProt P08173)", "sequence (P08173 whole entry, looked up)": "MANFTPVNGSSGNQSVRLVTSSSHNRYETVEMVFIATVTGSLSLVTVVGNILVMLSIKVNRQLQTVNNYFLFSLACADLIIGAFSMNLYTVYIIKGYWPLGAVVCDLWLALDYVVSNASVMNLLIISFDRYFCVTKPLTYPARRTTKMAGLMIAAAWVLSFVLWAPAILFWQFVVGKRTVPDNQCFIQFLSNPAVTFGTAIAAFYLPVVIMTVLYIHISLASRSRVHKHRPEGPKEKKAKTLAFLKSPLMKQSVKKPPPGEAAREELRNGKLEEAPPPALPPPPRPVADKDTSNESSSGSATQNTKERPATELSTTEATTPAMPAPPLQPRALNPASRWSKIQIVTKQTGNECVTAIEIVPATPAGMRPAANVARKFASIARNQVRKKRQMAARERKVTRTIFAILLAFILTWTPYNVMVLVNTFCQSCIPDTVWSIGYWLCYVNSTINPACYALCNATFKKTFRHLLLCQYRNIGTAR", "assay": "NVS_GPCR_hM4: NovaScreen (NVS) G Protein-Coupled Receptor Assay for human Muscarinic, M4 Receptor (AID 2283274)", "outline": "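Cell-free radioligand displacement using CHO-derived human M4 receptor protein, 1 h after dosing; bound radioactivity by filtration and scintillation counting. Primary screen single 25 uM duplicate, actives followed in concentration series.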"}, "[11]": {"test_system": "5-hydroxytryptamine receptor 2C (pig)", "assay": "NVS_GPCR_p5HT2C: NovaScreen (NVS) G Protein-Coupled Receptor Assay for pig Serotonin, 5-Hydroxytryptamine Receptor 2C (5HT2C) (AID 2283288)", "outline": "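Pig choroid plexus membranes; radioligand competitive binding, filter-based scintillation counting, read 1 h after dosing. Primary screen in duplicate at 25 uM; actives then run as concentration series; loss of signal versus DMSO baseline.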"}, "[12]": {"target": "rat Adrenergic, Alpha 1, Non-selective Receptor (Adra1), Adra1a (gene 29412) (UniProt P43140)", "sequence (P43140 whole entry, looked up)": "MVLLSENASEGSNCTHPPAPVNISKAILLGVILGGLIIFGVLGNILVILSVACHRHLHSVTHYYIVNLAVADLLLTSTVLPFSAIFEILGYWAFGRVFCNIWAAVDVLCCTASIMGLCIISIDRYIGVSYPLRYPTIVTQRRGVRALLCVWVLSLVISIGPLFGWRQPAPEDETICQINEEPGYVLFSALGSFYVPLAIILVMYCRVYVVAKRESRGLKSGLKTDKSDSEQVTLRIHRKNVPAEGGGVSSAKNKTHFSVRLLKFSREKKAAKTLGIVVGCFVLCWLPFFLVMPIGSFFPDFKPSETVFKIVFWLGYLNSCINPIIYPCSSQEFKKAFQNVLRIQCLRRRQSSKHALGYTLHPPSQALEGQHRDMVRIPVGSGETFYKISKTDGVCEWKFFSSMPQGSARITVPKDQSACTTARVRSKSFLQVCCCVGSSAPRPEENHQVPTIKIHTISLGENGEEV", "assay": "NVS_GPCR_rAdra1_NonSelective: NovaScreen (NVS) G Protein-Coupled Receptor Assay for rat Adrenergic, Alpha 1, Non-selective Receptor (Adra1) (AID 2283289)", "outline": "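Rat forebrain membranes; radioligand displacement read by filter-based scintillation counting 1 h after dosing. Primary screen in duplicate at 25 uM; hits (e.g. ≥30% inhibition) rerun as concentration–response to 50 uM max. Fitted versus DMSO.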"}, "[13]": {"target": "human Purinergic Receptor P2Y, P2RY1 (gene 5028) (UniProt P47900)", "assay": "NVS_GPCR_hPY2: NovaScreen (NVS) G Protein-Coupled Receptor Assay for human Purinergic Receptor P2Y (AID 2283281)", "outline": "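Cell-free radioligand binding using U937-derived protein, 1 h after dosing, filter-based scintillation counting. Screened in duplicate at 25 uM; actives rerun as concentration-response up to 50 uM; loss of signal versus DMSO.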"}, "[14]": {"target": "Neuropeptide Y receptor type 2 (Homo sapiens) (UniProt P49146)", "assay": "NVS_GPCR_hNPY2: NovaScreen (NVS) G Protein-Coupled Receptor Assay for human Neuropeptide Receptor Y2 (NPY2) (AID 2283277)", "outline": "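Radioligand binding on membranes extracted from SK-N-MC cells, cell-free, read 1 h after dosing by filter-based scintillation counting. Loss of signal vs DMSO. Primary screen in duplicate at 25 uM; actives followed up in concentration-response up to 50 uM.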"}, "[15]": {"target": "human Neuropeptide Receptor Y1 (NPY1), NPY1R (gene 4886) (UniProt P25929)", "assay": "NVS_GPCR_hNPY1: NovaScreen (NVS) G Protein-Coupled Receptor Assay for human Neuropeptide Receptor Y1 (NPY1) (AID 2283276)", "outline": "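Cell-free radioligand binding using receptor extracted from SK-N-MC cells, 1 h incubation, filter-based scintillation counting. Primary screen single concentration 25 uM in duplicate; actives followed in concentration series. Loss of bound signal scored versus DMSO.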"}, "[16]": {"target": "human Vasopressin 1A Receptor (V1A), AVPR1A (gene 552) (UniProt P37288)", "sequence (P37288 whole entry, looked up)": "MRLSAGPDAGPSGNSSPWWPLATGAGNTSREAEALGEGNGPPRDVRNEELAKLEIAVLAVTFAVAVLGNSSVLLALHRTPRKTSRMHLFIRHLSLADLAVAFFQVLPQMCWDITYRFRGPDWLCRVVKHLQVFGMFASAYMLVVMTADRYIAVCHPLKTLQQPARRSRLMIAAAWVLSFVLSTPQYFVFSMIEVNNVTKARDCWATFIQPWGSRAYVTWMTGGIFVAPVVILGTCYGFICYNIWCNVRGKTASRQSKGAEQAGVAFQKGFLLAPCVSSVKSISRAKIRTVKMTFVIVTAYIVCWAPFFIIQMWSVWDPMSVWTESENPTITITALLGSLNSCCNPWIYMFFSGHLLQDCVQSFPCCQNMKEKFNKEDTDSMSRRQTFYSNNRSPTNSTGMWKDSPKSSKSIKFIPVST", "assay": "NVS_GPCR_hV1A: NovaScreen (NVS) G Protein-Coupled Receptor Assay for human Vasopressin 1A Receptor (V1A) (AID 2283284)", "outline": "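Cell-free radioligand displacement on human platelet preparations, 1.5 h incubation, filter-based scintillation counting. Chemicals first tested in duplicate at 25 uM; actives then run in concentration-response up to 50 uM, loss of signal fitted against DMSO.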"}}, "note": "Results filed as inconclusive are left out. Activity calls are given as the source filed them. Rule for the calls: active = hit-call score of the fitted dose curve at least 0.9, where 1 is the maximum; inconclusive = response in the unintended direction; inactive = score below 0.9.", "data": [{"smiles": "Cc1oc(-c2ccccc2)nc1CCOc1ccc(C[C@H](Nc2ccccc2C(=O)c2ccccc2)C(=O)O)cc1", "values": [{"measurement": "outcome", "setting": "[1]", "value": "inactive"}, {"measurement": "outcome", "setting": "[2]", "value": "inactive"}, {"measurement": "AC50", "setting": "[3]", "value": "12.8 µM (active)"}, {"measurement": "AC50", "setting": "[4]", "value": "3.52 µM (active)"}, {"measurement": "outcome", "setting": "[5]", "value": "inactive"}, {"measurement": "outcome", "setting": "[6]", "value": "inactive"}]}, {"smiles": "C=C(C)C(=O)OCCC(F)(F)C(F)(F)C(F)(F)C(F)(F)C(F)(F)C(F)(F)F", "values": [{"measurement": "outcome", "setting": "[4]", "value": "inactive"}, {"measurement": "outcome", "setting": "[7]", "value": "inactive"}]}, {"smiles": "CC[C@H](c1ccc(O)cc1)[C@@H](CC)c1ccc(O)cc1", "values": [{"measurement": "AC50", "setting": "[3]", "value": "8.04 µM (active)"}, {"measurement": "AC50", "setting": "[5]", "value": "1.1 µM (active)"}]}, {"smiles": "CCCCCCCC(=O)O", "values": [{"measurement": "outcome", "setting": "[8]", "value": "inactive"}, {"measurement": "outcome", "setting": "[9]", "value": "inactive"}, {"measurement": "AC50", "setting": "[10]", "value": "6.66 µM (active)"}]}, {"smiles": "CCN(CC)CCNc1ccc(CNC=O)c2sc3ccc(OC)cc3c(=O)c12", "values": [{"measurement": "AC50", "setting": "[8]", "value": "8.94 µM (active)"}, {"measurement": "AC50", "setting": "[9]", "value": "11.7 µM (active)"}, {"measurement": "AC50", "setting": "[10]", "value": "8.13 µM (active)"}, {"measurement": "AC50", "setting": "[1]", "value": "7.21 µM (active)"}, {"measurement": "outcome", "setting": "[3]", "value": "inactive"}, {"measurement": "AC50", "setting": "[11]", "value": "13.5 µM (active)"}, {"measurement": "AC50", "setting": "[12]", "value": "20.1 µM (active)"}, {"measurement": "AC50", "setting": "[5]", "value": "9.79 µM (active)"}]}, {"smiles": "C#C[C@]1(O)CC[C@H]2[C@@H]3CCC4=CC(=O)CC[C@@H]4[C@H]3CC[C@@]21C", "values": [{"measurement": "outcome", "setting": "[2]", "value": "inactive"}, {"measurement": "outcome", "setting": "[13]", "value": "inactive"}]}, {"smiles": "CCCOC(=O)c1ccc(O)cc1", "values": [{"measurement": "outcome", "setting": "[11]", "value": "inactive"}]}, {"smiles": "CCCCC(CC)COC(=O)CCCCC(=O)OCC(CC)CCCC", "note": "(centres undefined)", "values": [{"measurement": "outcome", "setting": "[14]", "value": "inactive"}, {"measurement": "AC50", "setting": "[4]", "value": "13.8 µM (active)"}]}, {"smiles": "O=C(OCCOCCOC(=O)c1ccccc1)c1ccccc1", "values": [{"measurement": "outcome", "setting": "[1]", "value": "inactive"}, {"measurement": "outcome", "setting": "[2]", "value": "inactive"}]}, {"smiles": "CC(C)CCCCCCOC(=O)CCCCC(=O)OCCCCCCC(C)C", "values": [{"measurement": "outcome", "setting": "[5]", "value": "inactive"}]}, {"smiles": "CCCCC(CC)COC(=O)CCCCC(=O)OCc1ccccc1", "note": "(centres undefined)", "values": [{"measurement": "AC50", "setting": "[4]", "value": "12.7 µM (active)"}]}, {"smiles": "Oc1cc2ccccc2c2ccccc12", "values": [{"measurement": "outcome", "setting": "[2]", "value": "inactive"}, {"measurement": "AC50", "setting": "[11]", "value": "0.848 µM (active)"}]}, {"smiles": "Oc1cccc(O)c1", "values": [{"measurement": "outcome", "setting": "[15]", "value": "inactive"}]}, {"smiles": "N#C[C@@H]1CC(F)(F)CN1C(=O)CNC1CC2CCC(C1)N2c1ncccn1", "note": "(some centres undefined)", "values": [{"measurement": "outcome", "setting": "[16]", "value": "inactive"}]}]}
